# Measurements published in PubChem BioAssay (NCATS).
# Unmarked numbers belong to inactive results.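 Rule for the calls: active = compounds whose dose series gives a full or clear partial fitted curve of increased nuclear translocation; inconclusive = weak partial curve or effect only at the top dose; inactive = no dose-dependent translocation response.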
# Target: Glucocorticoid receptor (Homo sapiens) (UniProt P04150)
# Test: GR-GFP Redistribution (AID 450)
# Settings: U2OS GR-GFP nuclear translocation, laser cytometry, 2 h
# Potency is the fitted concentration of half-maximal effect.
# Chain of Glucocorticoid receptor (Homo sapiens) (P04150 whole entry, looked up): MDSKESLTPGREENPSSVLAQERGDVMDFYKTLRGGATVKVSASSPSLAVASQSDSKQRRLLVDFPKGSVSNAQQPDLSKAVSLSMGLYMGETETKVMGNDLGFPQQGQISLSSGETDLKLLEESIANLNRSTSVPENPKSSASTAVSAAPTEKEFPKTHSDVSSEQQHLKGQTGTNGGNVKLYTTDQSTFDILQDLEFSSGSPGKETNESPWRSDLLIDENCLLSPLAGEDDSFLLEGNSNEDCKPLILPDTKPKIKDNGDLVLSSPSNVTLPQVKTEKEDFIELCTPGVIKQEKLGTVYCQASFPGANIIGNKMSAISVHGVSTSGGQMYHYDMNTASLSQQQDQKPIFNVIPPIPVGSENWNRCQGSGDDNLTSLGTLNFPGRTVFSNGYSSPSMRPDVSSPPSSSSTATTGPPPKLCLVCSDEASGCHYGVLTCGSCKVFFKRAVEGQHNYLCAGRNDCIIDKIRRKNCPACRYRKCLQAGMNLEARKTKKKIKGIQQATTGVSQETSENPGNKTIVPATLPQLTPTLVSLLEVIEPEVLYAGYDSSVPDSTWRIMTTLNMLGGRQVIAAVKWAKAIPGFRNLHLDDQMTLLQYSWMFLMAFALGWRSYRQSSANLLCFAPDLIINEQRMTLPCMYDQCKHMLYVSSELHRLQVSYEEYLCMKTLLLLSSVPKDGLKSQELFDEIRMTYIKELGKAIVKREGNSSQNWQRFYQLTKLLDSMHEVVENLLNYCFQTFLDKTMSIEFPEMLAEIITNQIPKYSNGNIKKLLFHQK
row,Structure (SMILES),Potency [µM]
1,Cc1cc2c(cc1Cl)N(C(=O)Nc1ccnc3ccccc13)CC2,> 46
2,NC1(C(=O)O)CCCCC1,> 46
3,CC(=O)C(C)=O,> 46
4,N[C@@H](Cc1ccc(O)c(I)c1)C(=O)O,> 20.6
5,CCCn1c(=O)c2[nH]c(-c3ccc(S(=O)(=O)O)cc3)nc2n(CCC)c1=O,> 46
6,O=C(O)C1CCNCC1,> 46
7,COc1ccccc1N1CCN(CCN(C(=O)c2ccc(F)cc2)c2ccccn2)CC1,> 46
8,N=C(N)c1ccc(OCCCCCOc2ccc(C(=N)N)cc2)cc1 (tested in a mixture with another compound),> 46
9,O=C(O)C1=CCCNC1,> 46
10,N[C@@H](Cc1c[nH]c2ccccc12)C(=O)O,> 46
11,CC1CNCCN1S(=O)(=O)c1cccc2cnccc12 (configuration not stated),> 20.6
12,CN1CCN(c2nc3cc(C(F)(F)F)ccc3n3cccc23)CC1,> 46
13,NC(=O)CNCCC(c1ccccc1)c1ccccc1,> 46
14,N=C(N)SCCN,> 46
15,NCCCCN=C(N)N,> 46
16,c1ccc(CN2CCC3(CCCc4ccccc43)CC2)cc1,> 46
17,O=C(O)C1=CCCN(CCON=C(c2ccccc2)c2ccccc2)C1,> 46
